# Source: PubChem BioAssay (EPA / NIEHS)
# Active and inactive are the calls of the source. How the source made its calls: active means hit-call score of the fitted dose curve at least 0.9, where 1 is the maximum; inactive means score below 0.9.
# Tests used:
# Settings in all cases: mRNA level, 48 h; actives raise or lower the signal
# [1] = read-out: Ezrin (EZR), EZR (gene 7430); assay: LTEA_HepaRG_EZR: Life Technologies and Expression Analysis (LTEA) Assay for Ezrin (EZR) using HepaRG (AID 2283491)
# Summary of the method: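 Gain or loss of EZR mRNA is scored relative to 0.5% DMSO in human HepaRG cultures treated 48 h with test chemicals in duplicate, eight half-log concentrations from 100 uM.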
# [2] = read-out: Cytochrome P450 3A7 (Homo sapiens) (UniProt P24462); assay: LTEA_HepaRG_CYP3A7: Life Technologies and Expression Analysis (LTEA) Assay for CYP3A7 using HepaRG (AID 2283492)
# Summary of the method: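 Differentiated HepaRG cells in serum-free induction medium exposed 48 h in duplicate to 8-point half-log series from 100 uM top in 0.5% DMSO. CYP3A7 mRNA by qRT-PCR, normalized to ACTB/GAPDH/POLR2A, bidirectional fit versus DMSO.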
# CYP3A5 (gene 1577) = assay: LTEA_HepaRG_CYP3A5: Life Technologies and Expression Analysis (LTEA) Assay for CYP3A5 using HepaRG (AID 2283493)
# Summary of the method: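 Human HepaRG hepatic cells receive 48 h chemical treatment at eight concentrations (half-log steps from 100 uM) in 0.5% DMSO. Expression of CYP3A5 is quantified by Fluidigm qRT-PCR and normalized to three reference genes.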
# [3] = read-out: Fatty Acid-Binding Protein 1 (FABP1), FABP1 (gene 2168); assay: LTEA_HepaRG_FABP1: Life Technologies and Expression Analysis (LTEA) Assay for Fatty Acid-Binding Protein 1 (FABP1) using HepaRG (AID 2283494)
# Summary of the method: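 FABP1 expression by TaqMan qRT-PCR, normalised to three housekeeping genes, in HepaRG cells after 48 h chemical treatment. Eight-point half-log series topping at 100 uM in 0.5% DMSO, duplicates; gain or loss fitted relative to vehicle.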
# [4] = read-out: Cytochrome P450 4A22 (Homo sapiens) (UniProt Q5TCH4); assay: LTEA_HepaRG_CYP4A22: Life Technologies and Expression Analysis (LTEA) Assay for Cytochrome P450 4A22 (CYP4A22) using HepaRG (AID 2283495)
# Summary of the method: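 Differentiated HepaRG cells in serum-free induction medium exposed 48 h in duplicate to eight half-log concentrations up to 100 uM in 0.5% DMSO. CYP4A22 mRNA quantified by TaqMan qRT-PCR, normalized to ACTB, GAPDH and POLR2A; bidirectional fit versus DMSO.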
# [5] = read-out: Cytochrome P450 7A1 (Homo sapiens) (UniProt P22680); assay: LTEA_HepaRG_CYP7A1: Life Technologies and Expression Analysis (LTEA) Assay for Cytochrome P450 7A1 (CYP7A1) using HepaRG (AID 2283496)
# Summary of the method: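 HepaRG, 48 h exposure, 8-pt half-log series from 100 uM, 0.5% DMSO vehicle, duplicates. Readout: TaqMan qRT-PCR mRNA vs three housekeeping genes; bidirectional curve fit against DMSO baseline.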
# [6] = read-out: Glutathione S-Transferase (GSTA2), GSTA2 (gene 2939); assay: LTEA_HepaRG_GSTA2: Life Technologies and Expression Analysis (LTEA) Assay for Glutathione S-Transferase (GSTA2) using HepaRG (AID 2283497)
# Summary of the method: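 GSTA2 transcript levels came from Fluidigm TaqMan qRT-PCR normalized to three housekeeping genes, fitted in both directions against DMSO. HepaRG cultures received chemicals for 48 h in serum-free induction medium (0.5% DMSO), 8 half-log concentrations up to 100 uM, duplicate.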
# [7] = read-out: Glutamate-cysteine ligase catalytic (GCLC), GCLC (gene 2729); assay: LTEA_HepaRG_GCLC: Life Technologies and Expression Analysis (LTEA) Assay for Glutamate-cysteine ligase catalytic (GCLC) using HepaRG (AID 2283498)
# Summary of the method: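 Expression by TaqMan qRT-PCR, normalized to three housekeeping genes (ACTB, GAPDH, POLR2A), with up- or down-regulation fitted against DMSO. HepaRG cells dosed in duplicate for 48 h with 8 half-log concentrations up to 100 uM, vehicle 0.5% DMSO.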
# [8] = read-out: growth arrest and DNA damage 45 (GADD45G), GADD45G (gene 10912); assay: LTEA_HepaRG_GADD45G: Life Technologies and Expression Analysis (LTEA) Assay for growth arrest and DNA damage 45 (GADD45G) using HepaRG (AID 2283499)
# Summary of the method: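 Differentiated human HepaRG cells, 48 h post-plating, exposed 48 h in serum-free induction medium to 8 half-log concentrations (top 100 uM, 0.5% DMSO) in duplicate. GADD45G mRNA measured by Fluidigm TaqMan qRT-PCR, normalized to ACTB, GAPDH, POLR2A; bidirectional fit versus DMSO.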
# [9] = read-out: Glutamate-cysteine ligase regulatory (GCLM), GCLM (gene 2730); assay: LTEA_HepaRG_GCLM: Life Technologies and Expression Analysis (LTEA) Assay for Glutamate-cysteine ligase regulatory (GCLM) using HepaRG (AID 2283500)
# Summary of the method: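 Endpoint is GCLM transcript level by qRT-PCR, normalized to three housekeeping genes, after 48 h chemical exposure of human HepaRG cells (0.5% DMSO vehicle, top 100 uM, half-log dilutions). Fitting was bidirectional relative to DMSO.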
# [10] = read-out: Glutathione S-transferase M3 (GSTM3), GSTM3 (gene 2947); assay: LTEA_HepaRG_GSTM3: Life Technologies and Expression Analysis (LTEA) Assay for Glutathione S-transferase M3 (GSTM3) using HepaRG (AID 2283501)
# Summary of the method: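 Differentiated human HepaRG cells were exposed in duplicate for 48 h in serum-free induction medium, 8 points from 100 uM top in half-log steps, 0.5% DMSO. GSTM3 mRNA was measured by TaqMan qRT-PCR, normalized to ACTB, GAPDH and POLR2A; bidirectional fit versus DMSO.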
# [11] = read-out: Hypoxia-inducible factor 1-alpha (Homo sapiens) (UniProt Q16665); assay: LTEA_HepaRG_HIF1A: Life Technologies and Expression Analysis (LTEA) Assay for Hypoxia-inducible factor 1 (HIF1A) Trancription factor using HepaRG (AID 2283503)
# Summary of the method: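 HIF1A transcript level read by qRT-PCR (ACTB, GAPDH, POLR2A normalization) after 48 h chemical exposure of HepaRG cultures. Eight half-log concentrations, top 100 uM, 0.5% DMSO vehicle, duplicates; bidirectional curve fit against DMSO baseline.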
# [12] = read-out: 3-Hydroxy-3-Methylglutaryl-CoA Synthase 2 (HMGCS2), HMGCS2 (gene 3158); assay: LTEA_HepaRG_HMGCS2: Life Technologies and Expression Analysis (LTEA) Assay for 3-Hydroxy-3-Methylglutaryl-CoA Synthase 2 (HMGCS2) using HepaRG (AID 2283504)
# Summary of the method: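 Human HepaRG cells in serum-free induction medium were exposed in duplicate for 48 h to 8-point half-log series from 100 uM top in 0.5% DMSO. HMGCS2 mRNA measured by TaqMan qRT-PCR, normalised to ACTB, GAPDH, POLR2A; bidirectional fit versus DMSO.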
# [13] = read-out: Insulin Like Growth Factor 1 (IGF1), IGF1 (gene 3479); assay: LTEA_HepaRG_IGF1: Life Technologies and Expression Analysis (LTEA) Assay for Insulin Like Growth Factor 1 (IGF1) using HepaRG (AID 2283506)
# Summary of the method: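 Cells are thawed, plated and cultured 48 h, then exposed in duplicate to chemical (highest 100 uM, half-log steps, 0.5% DMSO) for another 48 h. Total RNA is analysed by Fluidigm qRT-PCR for IGF1 expression relative to vehicle.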
# [14] = read-out: Intercellular Adhesion Molecule 1 (ICAM1), ICAM1 (gene 3383); assay: LTEA_HepaRG_ICAM1: Life Technologies and Expression Analysis (LTEA) Assay for Intercellular Adhesion Molecule 1 (ICAM1) using HepaRG (AID 2283507)
# Summary of the method: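 Differentiated human HepaRG cells in serum-free induction medium exposed 48 h in duplicate to 8 half-log concentrations (top 100 uM, 0.5% DMSO). ICAM1 mRNA quantified by TaqMan qRT-PCR, normalized to ACTB, GAPDH and POLR2A; bidirectional fitting versus DMSO.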
# [15] = read-out: Insulin-like growth factor-binding protein 1 (IGFBP1), IGFBP1 (gene 3484); assay: LTEA_HepaRG_IGFBP1: Life Technologies and Expression Analysis (LTEA) Assay for Insulin-like growth factor-binding protein 1 (IGFBP1) using HepaRG (AID 2283508)
# Summary of the method: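 HepaRG cells, plated 48 h then switched to serum-free induction medium, exposed in duplicate for 48 h to 8-point half-log series from 100 uM in 0.5% DMSO. mRNA measured by qRT-PCR, normalized to ACTB/GAPDH/POLR2A; bidirectional fit versus DMSO.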
# [16] = read-out: Interleukin 6 Receptor (IL6R), IL6R (gene 3570); assay: LTEA_HepaRG_IL6R: Life Technologies and Expression Analysis (LTEA) Assay for Interleukin 6 Receptor (IL6R) using HepaRG (AID 2283510)
# Summary of the method: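 Cells were thawed, plated and cultured 48 h, then medium was changed to serum-free induction medium. Chemicals were added in duplicate (100 uM top, half-log steps, 0.5% DMSO) for 48 h. Lysates were analyzed by qRT-PCR for IL6R expression.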
# [17] = read-out: Interleukin 6 (IL6), IL6 (gene 3569); assay: LTEA_HepaRG_IL6: Life Technologies and Expression Analysis (LTEA) Assay for Interleukin 6 (IL6) using HepaRG (AID 2283509)
# Summary of the method: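 Transcript levels, normalized to three housekeeping genes, were quantified by qRT-PCR after 48 h chemical treatment of HepaRG cells. Eight-point half-log series from 100 uM in 0.5% DMSO, duplicates. Fitted both directions against DMSO baseline.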
# HGF (gene 3082) = assay: LTEA_HepaRG_HGF: Life Technologies and Expression Analysis (LTEA) Assay for Hepatocyte Growth Facto (HGF) using HepaRG (AID 2283505)
# Summary of the method: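 Differentiated HepaRG cells in serum-free induction medium exposed 48 h in duplicate, 8 half-log concentrations from 100 uM in 0.5% DMSO. HGF mRNA by qRT-PCR, normalised to ACTB, GAPDH, POLR2A; bidirectional fitting.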
# Sequence of Cytochrome P450 3A7 (Homo sapiens) (P24462 whole entry, looked up): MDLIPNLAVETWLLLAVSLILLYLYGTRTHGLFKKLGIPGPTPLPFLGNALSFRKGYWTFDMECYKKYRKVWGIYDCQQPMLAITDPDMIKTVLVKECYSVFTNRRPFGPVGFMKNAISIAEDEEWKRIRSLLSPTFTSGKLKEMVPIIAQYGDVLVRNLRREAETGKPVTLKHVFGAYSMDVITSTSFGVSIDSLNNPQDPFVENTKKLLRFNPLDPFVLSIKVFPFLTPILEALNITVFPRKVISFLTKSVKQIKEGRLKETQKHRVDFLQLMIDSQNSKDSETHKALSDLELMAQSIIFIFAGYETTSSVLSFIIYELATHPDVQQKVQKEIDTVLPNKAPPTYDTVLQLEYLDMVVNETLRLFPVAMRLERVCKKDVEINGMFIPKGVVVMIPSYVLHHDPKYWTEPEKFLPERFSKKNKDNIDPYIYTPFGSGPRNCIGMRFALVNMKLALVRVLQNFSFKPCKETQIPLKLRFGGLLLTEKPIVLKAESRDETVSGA
# Sequence of Hypoxia-inducible factor 1-alpha (Homo sapiens) (Q16665 whole entry, looked up): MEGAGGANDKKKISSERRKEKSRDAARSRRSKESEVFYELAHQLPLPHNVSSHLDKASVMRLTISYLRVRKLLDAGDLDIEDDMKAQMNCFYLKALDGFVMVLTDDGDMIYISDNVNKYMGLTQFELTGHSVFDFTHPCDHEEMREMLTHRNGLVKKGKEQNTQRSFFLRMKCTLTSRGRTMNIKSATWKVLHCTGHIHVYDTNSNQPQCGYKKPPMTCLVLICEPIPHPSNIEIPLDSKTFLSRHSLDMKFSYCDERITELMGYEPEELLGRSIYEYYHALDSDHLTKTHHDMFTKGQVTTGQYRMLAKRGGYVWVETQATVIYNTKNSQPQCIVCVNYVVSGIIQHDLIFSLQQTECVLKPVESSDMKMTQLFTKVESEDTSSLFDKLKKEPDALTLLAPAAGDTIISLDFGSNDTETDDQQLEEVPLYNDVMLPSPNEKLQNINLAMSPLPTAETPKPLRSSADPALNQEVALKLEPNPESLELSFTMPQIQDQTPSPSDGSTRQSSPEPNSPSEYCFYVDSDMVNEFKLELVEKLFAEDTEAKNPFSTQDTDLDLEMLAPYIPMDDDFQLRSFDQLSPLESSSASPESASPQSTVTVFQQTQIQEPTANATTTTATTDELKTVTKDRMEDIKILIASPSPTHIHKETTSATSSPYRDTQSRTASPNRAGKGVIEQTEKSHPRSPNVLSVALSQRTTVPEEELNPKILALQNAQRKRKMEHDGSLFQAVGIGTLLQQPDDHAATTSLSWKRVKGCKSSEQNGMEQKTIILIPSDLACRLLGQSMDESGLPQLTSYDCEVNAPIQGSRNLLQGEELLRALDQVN
smiles,measurement,setting,value
CCCCC(C#N)(Cn1cncn1)c1ccc(Cl)cc1 (configuration not stated),outcome,[1],inactive
same,AC50,[2],3.89 µM (active)
same,outcome,CYP3A5 (gene 1577),inactive
same,AC50,[3],13.1 µM (active)
same,AC50,[4],51.8 µM (active)
same,outcome,[5],inactive
same,outcome,[6],inactive
same,outcome,[7],inactive
same,AC50,[8],11.7 µM (active)
same,outcome,[9],inactive
same,outcome,[10],inactive
same,outcome,[11],inactive
same,AC50,[12],78.1 µM (active)
same,AC50,[13],68.7 µM (active)
same,outcome,[14],inactive
same,outcome,[15],inactive
same,outcome,[16],inactive
O=P(O)(O)CCCl,outcome,[1],inactive
same,outcome,[2],inactive
same,outcome,CYP3A5 (gene 1577),inactive
same,outcome,[3],inactive
same,outcome,[4],inactive
same,outcome,[5],inactive
same,outcome,[6],inactive
same,outcome,[7],inactive
same,outcome,[8],inactive
same,outcome,[9],inactive
same,outcome,[10],inactive
same,outcome,[11],inactive
same,outcome,[12],inactive
same,outcome,[13],inactive
same,outcome,[14],inactive
same,outcome,[15],inactive
same,outcome,[17],inactive
same,outcome,[16],inactive
CC1(C)C(C=C(Cl)Cl)C1C(=O)OC(C#N)c1cccc(Oc2ccccc2)c1 (configuration not stated),outcome,[1],inactive
same,outcome,[2],inactive
same,outcome,CYP3A5 (gene 1577),inactive
same,outcome,[3],inactive
same,outcome,[4],inactive
same,AC50,[5],13.9 µM (active)
same,outcome,[6],inactive
same,outcome,[7],inactive
same,outcome,[8],inactive
same,outcome,[9],inactive
same,outcome,[10],inactive
same,outcome,[11],inactive
same,outcome,[12],inactive
same,AC50,[13],50 µM (active)
same,outcome,[14],inactive
same,outcome,[15],inactive
same,outcome,[16],inactive
CCOP(=S)(OCC)Oc1nc(Cl)n(C(C)C)n1,outcome,[1],inactive
same,outcome,[2],inactive
same,outcome,CYP3A5 (gene 1577),inactive
same,outcome,[3],inactive
same,AC50,[4],35.9 µM (active)
same,AC50,[5],2.01 µM (active)
same,outcome,[6],inactive
same,outcome,[7],inactive
same,outcome,[8],inactive
same,outcome,[9],inactive
same,outcome,[10],inactive
same,outcome,[11],inactive
same,AC50,[12],17.2 µM (active)
same,AC50,[13],18.9 µM (active)
same,outcome,[14],inactive
same,AC50,[15],1.57 µM (active)
same,AC50,[16],12.2 µM (active)
CCOP(=O)(OCC)Oc1nc(Cl)c(Cl)cc1Cl,outcome,[1],inactive
same,AC50,[2],92.1 µM (active)
same,outcome,CYP3A5 (gene 1577),inactive
same,AC50,[3],82.6 µM (active)
same,AC50,[4],90.1 µM (active)
same,AC50,[5],83.8 µM (active)
same,AC50,[6],75.5 µM (active)
same,AC50,[7],84.1 µM (active)
same,outcome,[9],inactive
same,outcome,[10],inactive
same,AC50,[11],49.8 µM (active)
same,AC50,[12],84.8 µM (active)
same,outcome,HGF (gene 3082),inactive
same,outcome,[13],inactive
same,outcome,[14],inactive
same,outcome,[15],inactive
same,outcome,[17],inactive
same,AC50,[16],60.2 µM (active)
